Source: PubChem BioAssay
Sa helicase inh: blocks Staphylococcus aureus DNA helicase; 120,000 tested, 0.05% active; purified S. aureus helicase, fluorescence unwinding assay; AID 485395; inhibition, % (test concentration not listed); in the data active = inhibition above about 25%, passing the limit was not always enough
Sa growth 42C: blocks Staphylococcus aureus growth. 170,000 tested, 0.53% active. S. aureus RN4220 growth, OD600, 20 h, 42 °C; stronger effect = lower value. relative growth, % (test concentration not listed);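 active = relative growth at most 50% at the other temperature and 20+ points below 30 °C, or under 10% at both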
A number is an active result; – = inactive; · = not tested or not shown. This excerpt belongs to a sample that is enriched for hits.

SMILES	Sa helicase inh	Sa growth 42C
O=S(=O)(Cc1ccccc1)c1nnnn1-c1ccccc1	–	-0.2
Cc1ccc(OCCn2cc(C=C(C#N)C#N)c3ccccc32)cc1	–	–
C[N+]1(CC(=O)OC2CCCCCCCCCCC2)CCCC1	–	20
CCS(=O)(=O)c1nnnn1-c1ccccc1S(C)(=O)=O	–	–
O=C(O)CC1(CC(=O)Nc2ccc(OC(F)(F)F)cc2)CCCC1	·	–
Cc1oc2c(c1C(=O)NCCc1ccccc1)C(=O)c1ccccc1C2=O	–	–
CCS(=O)(=O)N1CC(C)OC(C)C1 (stereo not drawn)	–	–
Cc1ccc(NC(=S)SCCC(N)=O)cc1	–	·
O=C(Nc1nnc(C2=COCCO2)o1)c1ccc(Cl)cc1	–	3.7
Cc1nc2c(C(=O)NCc3ccccc3Cl)cnn2c(C)c1Cc1ccccc1	·	–
CCOC(=O)N1CCN(CCC(=O)c2ccc(Br)cc2)CC1	–	-1.7
CCN1C(=O)c2ccccc2Sc2ccc(NC(=O)Nc3ccccc3OC)cc21	·	–
CC(C)S(=O)(=O)c1oc(-c2ccc(F)cc2)nc1S(=O)(=O)c1ccccc1	·	1.3
Cc1ccc(CNC(=O)c2cccc(Cn3cc(Cl)cn3)c2)cc1	–	–
CN(C1CCCCC1)S(=O)(=O)c1ccc(C(=O)Nc2nnc(-c3cccnc3)o2)cc1	–	2.3
Cc1nc2c(C(=O)NCc3ccccc3Cl)c[nH]n2c(=O)c1Cc1cccc(Cl)c1	·	0.6
CCCCS(=O)(=O)c1oc(-c2ccc(F)cc2)nc1S(=O)(=O)c1ccccc1	·	1.6
O=c1cc[nH]cc1-c1ccc(Cl)cc1	–	-0.8
C=CCC1C=C(C=C)CC(CC=C)N1 (stereo not drawn)	–	–
Oc1c(N=Nc2ccccc2)cc2c3c1CCCN3CCC2	–	–
c1ccc(-n2nnnc2SSc2nnnn2-c2ccccc2)cc1	–	–
CC1=Nc2ccccc2Sc2c1c(=O)n(-c1ccccc1)c1ccccc21	–	1.8
COC(=O)C1=C(C)N(Cc2ccco2)C(=O)/C1=C\c1cc(C)n(-c2ccc(OC)c(Cl)c2)c1C	–	–
O=S(=O)(c1ccc(F)cc1)N1CCc2ccccc21	–	·
Cc1nc(SC(C#N)Cc2ccccc2)c2ccccc2n1 (stereo not drawn)	–	–
SMILES	Sa helicase inh	Sa growth 42C
O=C(Nc1ccc([N+](=O)[O-])cc1Cl)c1cc(Cl)ccc1O	·	-0.6
Cn1c(=O)c(C#N)nn(-c2ccccc2)c1=O	–	–
Cc1[nH]n2c(=O)cc(-c3ccccc3Cl)nc2c1-c1ccccc1	·	–
CSc1ccc(C2C3=C(CCCC3=O)NC3=C2C(=O)CCC3)cc1	–	–
CCCCC/C=C/CCC(=O)N[C@H]1[C@H](Oc2c3cc4cc2Oc2ccc(cc2Cl)[C@@H](O[C@@H]2O[C@H](CO)[C@@H](O)[C@H](O)[C@H]2NC(C)=O)[C@@H]2NC(=O)[C@H](NC(=O)[C@@H]4NC(=O)[C@H]4NC(=O)C(Cc5ccc(c(Cl)c5)O3)NC(=O)[C@H](N)c3ccc(O)c(c3)Oc3cc(O)cc4c3)c3ccc(O)c(c3)-c3c(OC4O[C@H](CO)[C@@H](O)[C@H](O)[C@@H]4O)cc(O)cc3[C@@H](C(=O)O)NC2=O)O[C@H](CO)[C@@H](O)[C@@H]1O (stereo partly drawn)	·	-0.1
CO[C@H]1C=CO[C@@]2(C)Oc3c(C)c(O)c4c(O)c(c(C=NN5CCN(C6CCCC6)CC5)c(O)c4c3C2=O)NC(=O)C(C)=CC=C[C@H](C)[C@H](O)[C@@H](C)[C@@H](O)[C@@H](C)[C@H](OC(C)=O)[C@@H]1C	·	3.9
COc1ccc(CCNC(=O)c2c[nH]n3c(=O)c(Cc4ccccc4Cl)c(C)nc23)cc1OC	·	0.7
NC[C@H]1O[C@H](O[C@H]2[C@H](O)[C@@H](O[C@H]3O[C@H](CO)[C@@H](O)[C@H](N)[C@H]3O)[C@H](N)C[C@@H]2N)[C@H](N)[C@@H](O)[C@@H]1O	·	-0.2
NC(=O)c1ccccc1OCC(=O)N1N=C(c2cccs2)CC1c1cccs1 (stereo not drawn)	–	–
Nc1nc(-c2ccc3c(c2)CCCC3)cs1	–	–
CCCCOC(=O)c1ccccc1Nc1ccn2c(=O)c3ccccc3nc2n1	–	–
O=C(Nc1ncc(Cc2ccccc2Cl)s1)c1ccco1	–	·
CCOC(=O)/C(C#N)=C/c1cn(CCC#N)nc1C	–	–
O=C(CCN1C(=O)c2ccccc2C1=O)Nc1nncs1	–	–
COc1ccc(CCNC(=O)c2cc(C)nc3c2c(C)nn3-c2ccccc2)cc1OC	·	–
O=C1NN(c2ccccc2)C(=O)/C1=C/c1ccc(SC2CCCCC2)o1	–	–
O=c1c(-c2ccn(-c3ccccc3)n2)c(O)c2ccccc2n1-c1ccccc1	–	–
C(=Nc1cccnc1)c1c[nH]c2ccccc12	–	8.3
NNc1ccc(Cl)c(Cl)c1	–	–
O=C(Nc1nnc(C2=COCCO2)o1)c1cccc2ccccc12	–	–
Cc1nc2c(C(=O)NCCc3ccccc3)c[nH]n2c(=O)c1Cc1ccc(F)cc1Cl	·	-0.2
Cc1nn(Cc2ccccc2Cl)c2sc(C(=O)OCc3nc4ccccc4c(=O)n3CC#N)cc12	–	–
COc1ccc(NC(C)=O)cc1NC(=O)c1cncn1-c1ccc(F)cc1	–	–
CCOc1ccc(N=c2scc(-c3ccco3)n2/N=C/c2c[nH]c3ccccc23)cc1	–	–
Cc1c(NC(=S)N2c3ccccc3CC2C)c(=O)n(-c2ccccc2)n1C (stereo not drawn)	–	–
SMILES	Sa helicase inh	Sa growth 42C
Nc1ccn([C@@H]2O[C@H](CO)[C@@H](O)C2(F)F)c(=O)n1	·	0.3
Nn1c(Cc2ccccc2F)nnc1SCc1cc(=O)oc2cc(O)c(O)cc12	55.0	–
Cc1[nH]n2c(=O)cc(-c3ccccc3)nc2c1-c1ccccc1	–	0.0
O=C1S/C(=C\c2ccc(Cl)cc2)C(=O)N1Cc1ccccc1	–	–
N=C1/C(=C/c2ccc(SC3CCCCC3)o2)C(=O)N=C2SC=CN12	–	8.4
Cc1nn2c(Br)c(C34CC5CC(CC(C5)C3)C4)nc2s1	–	–
CC1(C)C=Cc2c(ccc3ccc(=O)oc23)O1	–	–
CN(C)CCC(=O)c1ccc2c(c1)OCO2	–	–
S=c1[nH]nc(-c2ccc3c(c2)OCO3)o1	–	36
Cc1nc2c(C(=O)NCCC(C)C)c[nH]n2c(=O)c1Cl	–	–
C=CCn1c(C)cc(-c2csc(CC#N)n2)c1C	–	–
COc1ccc(-c2n[nH]c(=S)o2)cc1OC	–	–
O=C(CN(c1ccc2c(c1)OCCO2)S(=O)(=O)c1ccccc1)NC1CC1	–	–
O=c1ccc(-c2ccc(Cl)cc2)n[nH]1	–	–
O=C(COCc1cc(-c2ccc(F)cc2)on1)NCCC1=CCCCC1	–	–
CCOC(=O)C1CCN(C(=S)c2ccccc2)CC1	–	–
CC(=O)On1cc(F)c(=O)[nH]c1=O	–	0.7
CCCC(=O)Oc1c[nH]c2ccccc12	·	3.9
Cc1ccc(OC(=O)c2cccnc2)cc1	–	–
c1ccc(CNc2nnnn2-c2ccccc2)cc1	–	–
CCOC(=O)n1c(SCC)nc2ccccc21	–	–
Cc1ccc(Cl)cc1N1CCN(Cn2sc3ccccc3c2=O)CC1	–	-0.4
Cc1ccc(S(=O)(=O)NCC(=O)OCc2cc(Cl)cc3c2OCOC3)cc1	–	–
Cc1oc2c(c1C(=O)NC1CCCCC1)C(=O)c1ccccc1C2=O	–	8.8
Cn1c(SCc2cc(=O)oc3cc(O)c(O)cc23)nc2ccccc21	67.0	–
SMILES	Sa helicase inh	Sa growth 42C
NNc1ccc2c(Cl)cc(Cl)c(O)c2n1	–	4.2
O=C(C=C1SCCS1)c1cccs1	·	–
Cc1ccc(/C=N/NC=O)o1	–	–
Cc1nc2c(C(=O)NCc3ccccc3)cnn2c(C)c1Cc1ccc(F)cc1	·	–
CN(Cc1coc(-c2ccccc2)n1)Cc1coc(-c2ccccc2)n1	–	-1.3
CC1CCN(S(=O)(=O)c2ccc(NC(=O)Nc3ccccc3)cc2)CC1	–	31.5
NC(=NC(=O)c1cccc(C(F)(F)F)c1)c1cccs1	·	–
O=C1C2C3c4ccccc4C(c4ccccc43)C2C(=O)N1C(CO)(CO)CO (stereo not drawn)	–	–
CCS(=O)(=O)c1nnnn1-c1ccccc1	–	0.1
Cc1oc2c(c1C(=O)N1CCCCC1)C(=O)c1ccccc1C2=O	–	–
CN[C@@H]1[C@@H](O[C@H]2O[C@H](CO)[C@@H](N)[C@H](O)[C@H]2O)O[C@H]2C[C@@H](N)[C@H](O[C@H]3[C@H](O)[C@@H](O)[C@H](N)C[C@@H]3N)O[C@@H]2[C@@H]1O	·	–
O=C(NC1CCCCC1)NC1CCCc2ccccc21 (stereo not drawn)	–	–
CCN1/C(=C(\C#N)c2nc(C#N)c(C#N)nc2N2CCOCC2)Nc2ccccc21	–	–
